Measurements published in the OligoGym collection.

Biological target: TRMT1
Experiment: pooled miR-30 sensor sort-seq; sequence = guide strand
Settings: shRNA
Further: reference of the scale not given here.

Sequence | sensor-assay potency score (higher = more potent)
TTTGCGTGTCCTTCTCTCCTGG | 0.33
TCGGTGACTGTCGTCTCCTGGA | -1.21
TCTCTGATAGTCGCTCCCGTTT | -1.66
TAGTACAGAGGCACGTCCGGGA | -0.101
TAGAAGTCAGCGCTGATGCTGA | -0.13
TAGTCTCTGATAGTCGCTCCCG | -0.643
TTGTTCTGAAGCAGCCTGCGTC | -0.663
TCTCCTGGAACCTTGATCTGGA | -0.0549
TCGTTTGCAACCACAGATCTGA | -0.44
TCATTGAGCTGGACATTCCGGC | 0.0258

Biological target: TRO
Experiment: as above
Settings: shRNA

Sequence | sensor-assay potency score (higher = more potent)
TTGAGCACACTGCCAAAGCTGG | -0.914
TTGATGGGGATCTTTGTCTGGT | -0.592
TAAAATGGCCACATCTCGCGGT | 0.238
TTGGGTGTGTCCTTGGTCGTTC | 0.127
TTTCATCTTGCTAGTCTCGTGG | 0.184
TAGTATTAGATGCACTGCCAAA | -1.27
TTGGTCAGCATTTGGAGTCTGG | 0.322
TTAGTAATAGTCTTTATAGGGG | -0.72
TAGTGCTCAGTGTACCACCAAA | -1.66
TACACCACTAAAGCCAGCCGTG | -1.01
TTGAGTGCACTGCCAAAGCTGA | -0.944
TTCATCTTGCTAGTCTCGTGGT | 0.132

Biological target: TRPC4
Experiment: as above
Settings: shRNA

Sequence | sensor-assay potency score (higher = more potent)
TTCTCTGGAACTTCTCGTCTGA | -0.126
TATGAGACTATTGTCATCTCGG | 0.182
TTGAATGGACACACTCTCTTTC | -0.228
TATTGTTCCAAAACTTTCTGGC | 0.627
TATTTCTCTCAAGTGGTCCTGC | 0.27
TAGATGTTGAGTCTGGAGCGTG | -0.516
TTGACGAGCAACTTCTTCTGAA | 0.0812
TTGAGTAGAACAACCAGAGAGA | -0.452
TATACTAGAGTCCTCTTCTTTT | -1.18
TTTGGTATTATAGGAACCGTGT | -0.294
TTCTTTTGCATGTTTCTCCTTT | 0.299
TAACACACATTGTTCACTGAGA | -0.436

Biological target: TRPM3
Experiment: as above
Settings: shRNA

Sequence | sensor-assay potency score (higher = more potent)
TTTCTTGAGCTCATCATCGGTT | 0.21
TTCTATACCACCTTTGTCTTTC | 0.0572
TTGTACAATTCCTCTAGTCTGG | -0.181
TTTGTCTTTCATATTGACCGAA | -0.0309
TAAAATGCTCTTTCTATCCAGG | -0.366
TTATTTTACCATCCTCTCGGGT | -0.671
